Screens as filed in PubChem BioAssay.
CHO-K1 Ca PAM: M1 PAM counterscreen hit in parental CHO-K1 cells; ATP EC20, Fluo-8 calcium fluorescence; 0% at ATP EC20, 100% at ATP max; activation, % at 3 µM; 360,000 tested, 0.02% active; AID 602247;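 active = activation above the run cutoff, the mean activation of all test compounds plus 3 SD, cut at about 40% in these data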;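 note: peak over basal fluorescence ratio in a 140 s read after ATP addition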
CHO-K1 Ca antag: nonselective inhibitor or artifact in parental CHO-K1 cells. ATP-induced calcium, Fluo-8 fluorescence. inhibition, % at 3 µM. 360,000 tested, 0.6% active;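 active = inhibition above a per-plate cutoff, the plate's mean sample inhibition plus 3 SD, cut at about 24% in these data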;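 note: 0% = DMSO plus EC80 ATP and 100% = DMSO alone without ATP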
CHRM1 agonist: agonists of human M1 muscarinic receptor | P11229 | CHO-K1 hM1, Fluo-8 calcium fluorescence, agonist mode; 0% DMSO, 100% acetylcholine EC100 | activation, % at 3 µM | 360,000 tested, 0.33% active | AID 588814;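 active = activation above the run's mean compound activation plus 3 SD, cut at about 16% in these data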;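 note: peak over basal fluorescence ratio within a 140 s kinetic read after compound addition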
Target sequence (P11229 whole entry, looked up): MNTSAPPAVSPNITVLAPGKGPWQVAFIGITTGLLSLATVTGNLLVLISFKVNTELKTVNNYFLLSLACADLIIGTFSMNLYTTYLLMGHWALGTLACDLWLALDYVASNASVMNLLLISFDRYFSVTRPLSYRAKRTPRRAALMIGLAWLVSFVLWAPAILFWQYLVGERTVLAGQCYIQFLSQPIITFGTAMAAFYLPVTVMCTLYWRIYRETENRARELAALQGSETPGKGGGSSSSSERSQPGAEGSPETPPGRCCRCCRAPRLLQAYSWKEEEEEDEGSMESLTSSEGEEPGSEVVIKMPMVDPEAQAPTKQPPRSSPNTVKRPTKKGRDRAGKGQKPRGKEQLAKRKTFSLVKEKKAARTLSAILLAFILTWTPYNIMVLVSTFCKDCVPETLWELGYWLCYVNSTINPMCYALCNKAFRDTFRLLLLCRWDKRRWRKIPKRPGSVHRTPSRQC
M1 antag: human CHRM1 antagonism; inhibition, % at 3 µM; AID 588852; CHO-K1 hM1, Fluo-8 calcium fluorescence, ACh EC80 antagonist; 360,000 tested, 1.3% active; P11229;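 active = percent inhibition above its own plate's cutoff, namely the mean of that plate's compound wells plus 3 SD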;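 note: peak over basal fluorescence ratio during 140 s after agonist addition; 0% = ACh EC80 plus DMSO and 100% = DMSO alone without agonist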
CHO-K1 Ca ag: M1 agonist counterscreen hit in parental CHO-K1 cells; Fluo-8 calcium fluorescence; scaled to maximal ATP response, vehicle zero; activation, % at 3 µM; 360,000 tested, 0.48% active; in the data active = activation above about 15%;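 note: untransfected CHO-K1 host cells lacking M1 receptor as counterscreen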
CHRM1 PAM: positive allosteric modulators of human M1 muscarinic receptor | 360,000 tested, 0.088% active | activation, % at 3 µM | CHO-K1 hM1, Fluo-8 calcium fluorescence, ACh EC20; 0% = ACh EC20, 100% = maximal ACh; in the data active = activation above about 19%, passing the limit was not always enough
Active calls of the source: *; x = no result shown. Compounds with a hit are over-represented: about 2.3% of the library has one in this group of screens.

SMILES	CHO-K1 Ca PAM	CHO-K1 Ca antag	CHRM1 agonist	M1 antag	CHO-K1 Ca ag	CHRM1 PAM
Cc1ccc2c(c1)N(C(=O)CSc1nncn1C)C(C)(C)c1ssc(=S)c1-2	10.0	-4.5	-6.4	41.5*	-0.4	-27.6
CN1CCC(Oc2ccccc2Sc2ccccc2)CC1	2.6	5.9	-9.3	100.2*	3.5	-26.4
Cc1ccc([N+](=O)[O-])c(NC(=O)COC(=O)CCNS(=O)(=O)c2cccs2)c1C	4.5	-1.5	-2.3	-7.8	1.2	3.4
O=C1C(Cl)=C(N2CCCCCC2)C(=O)N1c1ccccc1	-3.9	3.1	-4.5	36.1*	-0.1	-17.4
Cc1cc(C)c2c(=O)n(CC(=O)Nc3cccc(Cl)c3C)sc2n1	2.8	3.8	16.5*	20.3	18.5*	-0.1
CCOC(=O)C1=C(C)N(c2ccccc2)C(=O)NC1c1cccc([N+](=O)[O-])c1 (stereo unspecified)	6.4	0.1	-8.9	68.1*	0.4	-23.2
CC1CCN(CCCCOc2ccc(C(C)(C)C)cc2)CC1	-5.2	1.0	-6.0	59.5*	9.0	-28.7
Cc1ccc(-c2csc(NC(=O)c3cc([N+](=O)[O-])ccc3N3CCOCC3)n2)cc1	5.5	-3.2	-1.8	-11.3	0.1	3.7
COc1ccc2ccccc2c1CNC(C)c1ccccc1 (stereo unspecified)	-12.1	4.1	-1.0	-22.8	0.9	18.9
COc1cccc(-n2c(SCC(=O)O)nnc2-c2cccnc2)c1	3.0	-11.0	-4.1	22.9*	0.1	-15.7
Cc1cc[n+](C(C)C(=O)c2ccc(-c3ccccc3)cc2)cc1 (stereo unspecified)	22.2	-10.4	-7.2	58.0*	1.0	-20.3
Nc1[nH]c(C(=O)c2ccccc2)c(-c2cccc3ccccc23)c1C(=O)NCc1ccccc1	0.3	-15.2	x	x	0.3	x
Nc1nc(N2CCN(c3ccccn3)CC2)nc2ccccc12	-23.1	7.5	-8.6	36.5*	1.1	-28.5
Cc1c(C(=O)NCc2ccco2)sc(=O)n1Cc1ccc(S(C)(=O)=O)cc1	3.4	0.7	-8.4	-20.8	0.7	6.6
O=C(Nc1csc([N+](=O)[O-])c1)Nc1ccccc1Cl	-9.8	26.6*	2.4	40.8*	15.8*	-16.5
O=C(O)c1cc2c(cc1Cl)N1CCCCCC1=NS2(=O)=O	8.8	-5.2	-7.9	3.2	10.2	3.1
CCCNC(=O)c1cc(C2CCCCN2C(=O)OCCF)on1 (stereo unspecified)	17.7	-10.1	-7.6	-12.2	1.1	10.2
NC(=O)CCN1CCN(Cc2nc(C(c3ccccc3)c3ccccc3)no2)CC1	18.4	-2.5	-15.1	28.6*	-0.1	-35.7
CCCCCCCCCCn1ccc(=N)cc1	1.9	6.6	-8.2	62.5*	0.4	-24.9
COc1ccc(OC)c(S(=O)(=O)N2CCN(C34CC5CC(CC(C5)C3)C4)CC2)c1	1.5	-2.0	-5.8	47.8*	0.7	-20.1
CCCC1C(=O)Nc2ccccc2N1C(=O)c1cccc(C)c1 (stereo unspecified)	7.7	2.5	-7.7	68.2*	1.8	-27.4
COC(=O)[C@]12CCCCC=C1N(Cc1ccco1)C(=O)[C@H](CC(=O)NCc1ccc(C)o1)C2	5.7	-8.4	x	x	1.7	x
O=C(NCCCN1CCOCC1)c1ccc(Sc2ccccc2Cl)c([N+](=O)[O-])c1	25.1	-10.4	-11.4	31.4*	2.6	-25.6
C[C@H](CO)N1C[C@H](C)[C@@H](CN(C)Cc2cccnc2)Oc2ncc(-c3cccc(C#N)c3)cc2C1=O	-4.0	5.2	-10.8	-2.0	2.2	-1.8
C/C(=N\NC(=O)Cn1c(-c2ccccn2)nc2ccccc21)c1ccccc1	-14.0	25.7*	2.3	14.5	1.3	-2.1
SMILES	CHO-K1 Ca PAM	CHO-K1 Ca antag	CHRM1 agonist	M1 antag	CHO-K1 Ca ag	CHRM1 PAM
COc1ccc2c(c1)OC[C@H]1[C@H]2N2C(=O)c3ccccc3NC(=O)[C@@]2(C)[C@H]1c1ccccc1	23.4	-10.4	-5.7	75.4*	1.1	-31.2
C[C@@H](CN1C2=NC[C@H](Cc3ccc(O)cc3)N2C[C@H]1Cc1ccc(O)cc1)NC(=O)CCC1CCCCC1	-3.2	-5.7	-11.8	19.3	-0.2	-17.9
O=C(COC(=O)Cc1c[nH]c2ccccc12)NC1CCS(=O)(=O)C1 (stereo unspecified)	-20.9	9.7	-1.7	27.2*	-0.1	-8.4
CCn1ccc(C(=O)Nc2ccc(Cl)cn2)n1	-6.6	20.5	-0.3	32.6*	3.7	-19.4
COc1ccccc1C(=O)Nc1nc(-c2ccc(S(=O)(=O)N3CCOCC3)cc2)cs1	-32.0	21.4	4.7	56.8*	9.0	-18.3
CNc1ncnc2c1ncn2[C@H]1CN(Cc2ccc3c(c2)OCO3)C[C@@H](CO)O1	12.2	-13.9	-1.5	-10.5	0.9	3.2
CCCCc1cc2ccccc2c(OCCN(C)C)n1	18.7	-18.1	-6.8	56.5*	2.9	-27.8
CCC(=O)N1CCc2cc(S(=O)(=O)NCCC(=O)N3CCN(c4cccc(C)c4)C(C)C3)ccc21 (stereo unspecified)	-6.8	19.5	1.0	23.1	15.8*	-16.0
Cc1ccc(S(=O)(=O)n2ccc3c2CCCC3=O)cc1	8.4	7.3	-7.8	54.1*	1.2	-27.4
Cc1ccc(NC(=S)NCc2ccccc2)cc1[N+](=O)[O-]	-14.2	20.3	-0.7	24.9	12.3	-16.9
CCNc1nc(NC(C)C)nc(NC(C)(C)C)n1	9.6	-11.0	-5.6	33.2*	1.4	-19.6
C=CCn1c(N2CCCC2)nc2c1c(=O)[nH]c(=O)n2C	12.7	-18.7	-2.2	-14.3	0.3	3.5
CC(=O)N1CCCC(c2cc(C(=O)Nc3ccccc3)no2)C1 (stereo unspecified)	-9.4	34.4*	-1.9	-17.5	-0.2	6.0
COc1ccccc1N(C)S(=O)(=O)c1ccc(Cl)c(C(=O)Nc2ccccc2N2CCOCC2)c1	-20.3	-12.2	-3.9	-7.3	0.0	4.1
Cc1ccccc1-n1nnnc1SCC(=O)Nc1ccc(N2CCN(C)CC2)cc1	-9.5	-9.2	-14.0	6.9	0.2	-17.4
OC(CNC1CCCCC1)CON=C1CCSc2c(Cl)cccc21 (stereo unspecified)	17.6	-16.4	7.3	1.8	10.8	-5.0
COc1ccc(S(=O)(=O)Nc2ccc(N3CCOCC3)cc2)cc1	-12.4	10.5	1.2	-5.3	0.7	11.3
